HTR1E agonist = agonists of human 5-HT1E serotonin receptor. P28566. CHO 5-HT1E Ga15 NFAT-bla reporter, FRET; 0% DMSO wells, 100% control agonist wells. activation, % at 6 µM. actives 0.69% (n = 65,000). AID 574;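 active = activation above a set limit, the screen-wide mean activation plus 3 SD, cut at about 8.5% in these data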;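 also: 100% = positive control agonist at 1 µM giving full maximal response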
Target sequence (P28566 whole entry, looked up): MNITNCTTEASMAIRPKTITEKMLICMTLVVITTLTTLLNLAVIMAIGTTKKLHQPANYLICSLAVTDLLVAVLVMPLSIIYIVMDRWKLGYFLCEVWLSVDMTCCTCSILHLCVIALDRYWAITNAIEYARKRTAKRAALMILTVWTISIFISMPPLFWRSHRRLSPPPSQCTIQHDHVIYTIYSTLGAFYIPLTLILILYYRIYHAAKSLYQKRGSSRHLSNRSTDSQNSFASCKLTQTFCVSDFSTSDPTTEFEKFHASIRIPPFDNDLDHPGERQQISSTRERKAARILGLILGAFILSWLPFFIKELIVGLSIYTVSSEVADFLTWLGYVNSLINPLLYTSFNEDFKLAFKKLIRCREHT
5HT1a ag = agonists of human 5-HT1a serotonin receptor | actives 0.56% (n = 65,000) | CHO 5-HT1a Ga15 NFAT-bla reporter, FRET ratio; 0% basal, 100% maximal reference agonist | AID 567 | P08908 | activation, % at 10 µM;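 active = activation above the screen-wide mean activation plus 3 SD, cut at about 19% in these data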;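 also: 0% = DMSO wells and 100% = 5-CT at EC100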
5-HT1A blocker = antagonists of human 5-HT1a serotonin receptor. P08908. CHO 5-HT1a Ga15 NFAT-bla reporter, antagonist mode. inhibition, % at 10 µM. actives 0.68% (n = 62,000);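 active = inhibition above the mean of all tested compounds plus 3 SD, cut at about 43% in these data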;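 also: receptor stimulated by 5-CT agonist at 100 nM near EC80; beta-lactamase reporter measured by ratiometric fluorescence of a cleavable substrate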
5HT1E antag = blocks the human 5-HT1E serotonin receptor; P28566; CHO 5-HT1E Ga15 NFAT-bla reporter, FRET, antagonist; inhibition, % at 6 µM; actives 0.99% (n = 65,000); AID 571;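 active = inhibition above a set limit, the mean inhibition across every tested compound plus 3 SD, cut at about 29% in these data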;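 also: signal is the 460 over 535 nm emission ratio of beta-lactamase substrate; 0% = agonist plus DMSO wells and 100% = wells without agonist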
HER2 expr 66K = Her2 kinase expression inhibition. SKBR-3 HER2 protein level, AlphaScreen, 18-24 h; stronger effect = lower value. HER2 level % of control, % at 10 µM. actives 0.69% (n = 65,000);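 active = HER2 level under 5% of the carrier-only control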;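 also: 100% = DMSO carrier and 0% = 500 nM PU-H71 HSP90 inhibitor; lower value means stronger loss of Her2 protein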
* = called active by the depositor. The list is not random: actives were taken first. Their share in the collection is about 3%.

Results for COC(=O)c1ccc(C2C(C(C)=O)=C(C)Nc3ncnn32)cc1 (configuration not stated) ?
HTR1E agonist: 1; 5HT1a ag: -1; 5-HT1A blocker: -7; 5HT1E antag: -1; HER2 expr 66K: 113

How did CCOc1ccc(C(=O)CCN2CCCCCC2)cc1 do in these assays?
HTR1E agonist: 1; 5HT1a ag: 1; 5-HT1A blocker: 6; 5HT1E antag: -7; HER2 expr 66K: 99

What do the screens show for `CC(C)(C)Nc1nc(SCc2ccccc2)nc(N2CCOCC2)n1`?
HTR1E agonist: 0; 5HT1a ag: 0; 5-HT1A blocker: -6; 5HT1E antag: 6; HER2 expr 66K: 91

Results for CN(C)c1ccc(/C(=N\O)c2ccccc2)cc1 ?
HTR1E agonist: 0; 5HT1a ag: -5; 5-HT1A blocker: -3; 5HT1E antag: 1; HER2 expr 66K: 109

What do the screens show for `COc1cc2[nH]c(=O)n(CCC(=O)N3CCN(c4cccc(C)c4C)CC3)c(=O)c2cc1OC`?
HTR1E agonist: 0; 5HT1a ag: 0; 5-HT1A blocker: -1; 5HT1E antag: -6; HER2 expr 66K: -23*

What do the screens show for `CCc1c(C)nc(/N=C(/NC(=O)c2ccccc2)Nc2ccccc2OC)[nH]c1=O`?
HTR1E agonist: 0; 5HT1a ag: 0; 5-HT1A blocker: -5; 5HT1E antag: 2; HER2 expr 66K: 114

What do the screens show for `O=C(NCc1ccccc1)NC1(C(=O)N2CCN(c3ccccc3)CC2)CCCCC1`?
HTR1E agonist: -1; 5HT1a ag: 3; 5-HT1A blocker: 3; 5HT1E antag: -3; HER2 expr 66K: 69

What do the screens show for `COc1cccc(C(=O)OCc2ccccc2C#N)c1O`?
HTR1E agonist: 0; 5HT1a ag: -3; 5-HT1A blocker: -8; 5HT1E antag: -6; HER2 expr 66K: 93

How did O=C(Cn1nnc(-c2cccc(C(F)(F)F)c2)n1)NC1CCCC1 do in these assays?
HTR1E agonist: 0; 5HT1a ag: -3; 5-HT1A blocker: -10; 5HT1E antag: -7; HER2 expr 66K: 95

Results for Cc1cc(=O)oc2cc(OCC(O)CN3CCN(c4ccccc4)CC3)ccc12 (configuration not stated) ?
HTR1E agonist: 1; 5HT1a ag: 10; 5-HT1A blocker: 46*; 5HT1E antag: 2; HER2 expr 66K: 106

How did CCCCC(c1nnnn1CC1CCCO1)N1CCN(c2cc(Cl)ccc2C)CC1 (configuration not stated) do in these assays?
HTR1E agonist: 0; 5HT1a ag: 0; 5-HT1A blocker: 36; 5HT1E antag: -11; HER2 expr 66K: 108

Results for Cc1c(NC(=O)c2ccc(F)cc2)c(=O)n(-c2ccccc2)n1C ?
HTR1E agonist: 0; 5HT1a ag: 1; 5-HT1A blocker: -2; 5HT1E antag: 0; HER2 expr 66K: 121

Results for COc1ccccc1N1CCN(CC(=O)Nc2cc(F)ccc2C)CC1 ?
HTR1E agonist: -1; 5HT1a ag: 0; 5-HT1A blocker: 43*; 5HT1E antag: -10; HER2 expr 66K: 81

How did CCOC(=O)c1oc2ccc(Br)cc2c1CSc1nnc(C)s1 do in these assays?
HTR1E agonist: -1; 5HT1a ag: -2; 5-HT1A blocker: 18; 5HT1E antag: 13; HER2 expr 66K: 94

What do the screens show for `COc1ccc(Cl)cc1C(=O)Nc1ccc(NC(=O)c2ccco2)cc1`?
HTR1E agonist: 0; 5HT1a ag: -7; 5-HT1A blocker: 2; 5HT1E antag: 12; HER2 expr 66K: 81

Results for CCn1c(SCC(=O)C(C)(C)C)nnc1-c1cnccn1 ?
HTR1E agonist: -1; 5HT1a ag: 0; 5-HT1A blocker: 5; 5HT1E antag: -4; HER2 expr 66K: -19*

How did Nn1c(SCC(=O)Nc2ccc(F)cc2)nnc1-c1cccnc1 do in these assays?
HTR1E agonist: -1; 5HT1a ag: -2; 5-HT1A blocker: 12; 5HT1E antag: -7; HER2 expr 66K: 101

How did Cc1cc(C)n(Cc2ccc(C(=O)NCCC3=CCCCC3)o2)n1 do in these assays?
HTR1E agonist: -1; 5HT1a ag: 65*; 5HT1E antag: 5; HER2 expr 66K: 109

Results for CC1CC(C)CN(Cc2nc(N)nc(Nc3ccc4ccccc4c3)n2)C1 (configuration not stated) ?
HTR1E agonist: 1; 5HT1a ag: 0; 5-HT1A blocker: 10; 5HT1E antag: -11; HER2 expr 66K: 70

What do the screens show for `COc1ccc(-c2cc(N)n(S(=O)(=O)c3c(F)c(F)c(F)c(F)c3F)n2)cc1OC`?
HTR1E agonist: 0; 5HT1a ag: 0; 5-HT1A blocker: 46*; 5HT1E antag: 33*; HER2 expr 66K: -13*

Results for Cc1cc(/C=N/n2cnnc2)c(C)n1-c1ccc2c(c1)OCO2 ?
HTR1E agonist: -3; 5HT1a ag: 2; 5HT1E antag: 20; HER2 expr 66K: 68

How did Cc1ccc2[nH]c(=O)c(C(c3nnnn3C3CCCC3)N(Cc3cccnc3)Cc3ccco3)cc2c1 (configuration not stated) do in these assays?
HTR1E agonist: 3; 5HT1a ag: 98*; 5-HT1A blocker: 3; 5HT1E antag: -2; HER2 expr 66K: 89

What do the screens show for `O=C(Nc1ccc(F)cc1)C1CCC(N2C(=O)c3ccccc3C2=O)CC1` (configuration not stated)?
HER2 expr 66K: 62

How did O=C1CCCc2sccc2N1 do in these assays?
HTR1E agonist: -1; 5HT1a ag: -1; 5-HT1A blocker: -2; 5HT1E antag: 13; HER2 expr 66K: 65

How did COc1ccc(N2CCN(CC(O)c3c[nH]c4ccc(OC)cc34)CC2C)cc1 (configuration not stated) do in these assays?
HTR1E agonist: 0; 5HT1a ag: 23*; 5-HT1A blocker: 19; 5HT1E antag: 3; HER2 expr 66K: 101

How did CCOC(=O)c1c(C)nc(-c2ccccc2)nc1NC(=O)CC do in these assays?
HTR1E agonist: 68*; 5HT1a ag: -1; 5-HT1A blocker: 17; 5HT1E antag: -7; HER2 expr 66K: 143

What do the screens show for `CCCC(c1nnnn1Cc1ccco1)N1CCN(c2cc(Cl)ccc2C)CC1` (configuration not stated)?
HTR1E agonist: 0; 5HT1a ag: -2; 5-HT1A blocker: 51*; 5HT1E antag: 0; HER2 expr 66K: 68

What do the screens show for `CCOc1ccc(CCNC(=O)C2CCCN(S(=O)(=O)c3c(C)n[nH]c3C)C2)cc1OCC` (configuration not stated)?
HTR1E agonist: -1; 5HT1a ag: -4; 5-HT1A blocker: -6; 5HT1E antag: -1; HER2 expr 66K: 74

Results for CCOC(=O)c1ccccc1NS(=O)(=O)c1ccccc1F ?
HTR1E agonist: 0; 5HT1a ag: -2; 5-HT1A blocker: 8; 5HT1E antag: -1; HER2 expr 66K: 85

Results for c1ccc(CSCc2cn3ccsc3n2)cc1 ?
HTR1E agonist: 0; 5HT1a ag: -3; 5-HT1A blocker: -3; 5HT1E antag: -11; HER2 expr 66K: 95

Results for CCN1CCN(c2nc(-c3cccnc3)nc3ccccc23)CC1 ?
HTR1E agonist: 13*; 5HT1a ag: 4; 5-HT1A blocker: -3; 5HT1E antag: 7; HER2 expr 66K: 74
